Unmarked numbers belong to inactive results. For part of these data: Results with a measured potency or affinity are listed apart. Calls of active or inactive are those of the source. Unless noted, no rule for the calls is given here.

Assay [1] in a line: antimalarial activity against Dd2 strain (AID 2302;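 active = growth inhibition above 50% at the single 2 µM test dose, taken to imply half-maximal potency below 2 µM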;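 also: 0% = DMSO untreated growth and 100% = chloroquine plus artemisinin killed control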). The following applies: P. falciparum Dd2 in RBCs, LDH growth readout, 72 h; at 2 µM; stronger effect = higher value.
The nature of assay [2]: HepG2 cytotoxicity, primary screen, cytotoxicity control for P. falciparum antimalarial project, cell-based, ATP luminescence (AID 2303;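 active = inhibition above 50%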;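 also: 0% = DMSO wells and 100% = digitonin-killed cells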). The note with it: HepG2 viability, 24-48 h, at 10 µM, stronger effect = higher value.
The target in assay [3] is L-lactate dehydrogenase (Plasmodium falciparum (isolate CDC / Honduras)) (UniProt Q27743). Kind of assay: PfLDH activity inhibition – cell lysate, 3D7 strain, counter-screen for P. falciparum growth inhibition project (AID 2304).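 Also: 0% = vehicle and 100% = reference inhibitor.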 The following applies: P. falciparum 3D7 crude extract, LDH APAD/NBT absorbance; at 2 µM; stronger effect = higher value. Background: The purpose of a counterscreen is to sort out artefacts and off-target activity.
Sequence of L-lactate dehydrogenase (Plasmodium falciparum (isolate CDC / Honduras)) (Q27743 whole entry, looked up): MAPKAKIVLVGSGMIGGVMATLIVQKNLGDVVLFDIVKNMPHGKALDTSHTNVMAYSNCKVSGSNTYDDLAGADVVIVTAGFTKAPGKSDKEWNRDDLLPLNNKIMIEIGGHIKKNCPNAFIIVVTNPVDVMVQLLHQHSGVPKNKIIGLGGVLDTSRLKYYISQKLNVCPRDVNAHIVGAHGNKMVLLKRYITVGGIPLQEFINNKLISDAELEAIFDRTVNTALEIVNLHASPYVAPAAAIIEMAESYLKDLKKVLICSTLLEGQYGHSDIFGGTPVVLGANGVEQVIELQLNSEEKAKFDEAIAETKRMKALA

Assay [4] is described as follows: inhibition of 3D7 malaria parasite growth – strain 3D7 (AID 2306).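 Also: 0% = DMSO wells and 100% = chloroquine plus artemisinin control wells.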 The following applies: P. falciparum 3D7 erythrocytic growth, LDH absorbance, 72 h; at 2 µM; stronger effect = higher value.
The target of assay [5] is Calcium-dependent protein kinase 1 (Plasmodium falciparum (isolate 3D7)) (UniProt P62344). In words: PfCDPK1 kinase inhibitors, biochemical, TCAMS library (AID 1159585; cut-off not given, nearly all actives have IC50 up to about 0.98 µM;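 also: inhibitors leave more ATP so luminescence rises with inhibition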). The note with it: recombinant PfCDPK1, Kinase-Glo ATP depletion luminescence.
Sequence of Calcium-dependent protein kinase 1 (Plasmodium falciparum (isolate 3D7)) (P62344 whole entry, looked up): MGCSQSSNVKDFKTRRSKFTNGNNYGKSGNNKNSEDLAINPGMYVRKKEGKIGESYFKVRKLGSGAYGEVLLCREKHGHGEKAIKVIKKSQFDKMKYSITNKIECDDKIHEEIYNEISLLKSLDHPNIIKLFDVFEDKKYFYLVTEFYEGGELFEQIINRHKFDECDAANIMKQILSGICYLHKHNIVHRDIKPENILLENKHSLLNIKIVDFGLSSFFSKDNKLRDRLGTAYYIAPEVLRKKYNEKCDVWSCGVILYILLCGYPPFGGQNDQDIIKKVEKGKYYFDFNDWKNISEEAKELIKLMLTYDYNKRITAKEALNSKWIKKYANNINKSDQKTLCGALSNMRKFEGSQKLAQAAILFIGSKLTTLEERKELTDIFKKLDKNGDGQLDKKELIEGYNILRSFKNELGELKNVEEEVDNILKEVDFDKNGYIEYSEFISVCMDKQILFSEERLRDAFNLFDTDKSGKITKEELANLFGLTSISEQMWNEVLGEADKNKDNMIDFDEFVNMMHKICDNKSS
In assay [6] the target is Plasmodium falciparum protein kinase 6 (PK6, PF3D7_1337100) (UniProt Q8IDW1). Kind of assay: PfPK6 kinase inhibitors, biochemical, TCAMS library (AID 1159586). The following applies: recombinant PfPK6, Kinase-Glo ATP depletion luminescence. In general terms: Kinase-Glo measures the ATP left after a reaction by luminescence.
Sequence of Plasmodium falciparum protein kinase 6 (PK6, PF3D7_1337100) (Q8IDW1 1-305): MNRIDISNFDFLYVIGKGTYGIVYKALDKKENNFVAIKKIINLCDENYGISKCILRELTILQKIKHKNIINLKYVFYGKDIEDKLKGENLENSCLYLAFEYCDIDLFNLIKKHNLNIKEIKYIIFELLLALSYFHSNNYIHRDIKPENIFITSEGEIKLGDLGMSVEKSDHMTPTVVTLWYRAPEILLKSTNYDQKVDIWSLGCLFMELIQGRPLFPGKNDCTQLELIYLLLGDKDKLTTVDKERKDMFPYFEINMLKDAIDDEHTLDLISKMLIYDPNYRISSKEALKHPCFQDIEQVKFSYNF
Assay [7] addresses Protein kinase 7 (PK7), Plasmodium falciparum 3D7 (PF3D7_0213400) (UniProt Q7YTF7). Kind of assay: inhibition of Plasmodium PK7 catalytic activity – biochemical, TCAMS antimalarial set, Kinase-Glo luminescence (AID 1159587). The following applies: recombinant PfPK7, Kinase-Glo ATP depletion luminescence.
Assay [8] addresses Calcium-dependent protein kinase 4 (Plasmodium falciparum (isolate 3D7)) (UniProt Q8IBS5). Kind of assay: PfCDPK4 kinase inhibitors, biochemical, TCAMS library (AID 1159588; cut-off not given, nearly all actives have IC50 up to about 0.91 µM). The note with it: recombinant PfCDPK4, Kinase-Glo ATP depletion luminescence.

Sequence of Protein kinase 7 (PK7), Plasmodium falciparum 3D7 (PF3D7_0213400) (Q7YTF7 1-343): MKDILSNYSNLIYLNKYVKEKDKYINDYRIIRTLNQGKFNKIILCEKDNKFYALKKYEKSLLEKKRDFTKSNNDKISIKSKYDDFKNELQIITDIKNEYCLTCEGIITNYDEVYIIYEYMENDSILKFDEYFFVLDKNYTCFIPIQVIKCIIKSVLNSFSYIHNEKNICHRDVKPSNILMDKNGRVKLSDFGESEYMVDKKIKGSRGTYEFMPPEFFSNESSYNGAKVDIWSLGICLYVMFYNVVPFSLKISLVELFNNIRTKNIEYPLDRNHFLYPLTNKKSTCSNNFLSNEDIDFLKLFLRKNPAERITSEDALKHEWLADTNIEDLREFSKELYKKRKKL
Sequence of Calcium-dependent protein kinase 4 (Plasmodium falciparum (isolate 3D7)) (Q8IBS5 whole entry, looked up): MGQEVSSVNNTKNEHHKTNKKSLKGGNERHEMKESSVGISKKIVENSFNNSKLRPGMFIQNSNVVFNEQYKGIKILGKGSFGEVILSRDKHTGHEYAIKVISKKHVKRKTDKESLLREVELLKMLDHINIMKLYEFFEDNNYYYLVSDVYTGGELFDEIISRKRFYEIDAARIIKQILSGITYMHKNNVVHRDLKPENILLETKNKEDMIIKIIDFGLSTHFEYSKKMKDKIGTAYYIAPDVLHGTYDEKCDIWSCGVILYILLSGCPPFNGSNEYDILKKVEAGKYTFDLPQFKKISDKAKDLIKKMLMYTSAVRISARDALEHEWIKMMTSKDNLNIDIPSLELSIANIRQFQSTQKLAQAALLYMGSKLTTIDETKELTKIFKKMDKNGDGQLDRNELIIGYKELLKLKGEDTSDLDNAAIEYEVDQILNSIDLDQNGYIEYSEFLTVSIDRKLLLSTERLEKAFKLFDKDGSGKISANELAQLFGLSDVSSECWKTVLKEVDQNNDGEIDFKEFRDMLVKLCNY

On to `CC(=O)c1ccc2nc[nH]c(=O)c2c1`, for which the growth inhibition in assay [1] was 99% (active); in assay [4] it was 96% (active). Moreover, the inhibition (in general, the relative decrease from the control value, in per cent) in assay [2] is 79% (active); in assay [3], -1%. The outcome in assay [5], in assay [6], in assay [7] and in assay [8] was inactive.

Take `CCc1cc2c3c(N)nc(N)nc3ccc2n1C(C)CC` (centres undefined): the figures for the growth inhibition in assay [1] and in assay [4] were 99% (active) and 100% (active), respectively. For the same molecule, the inhibition was 73% (active) in assay [2] and 0% in assay [3]. In addition, the outcome in assay [5], in assay [6], in assay [7] and in assay [8] was inactive.

Consider `COc1cc(C)c(NC(=O)c2cccc3c(=O)c(C)c(-c4ccccc4)oc23)cc1OC`, for which the growth inhibition was 32% in assay [1] and 86% (active) in assay [4]. Moreover, the values for the inhibition in assay [2] and in assay [3] were 96% (active) and 2%, respectively. Further, the outcome in assay [5], in assay [6], in assay [7] and in assay [8] was inactive.

Regarding `COc1ccc(NC(=O)/C=C/c2ccccc2Cl)cc1OCCN1CCC(N2CCN(C)CC2)CC1`, the growth inhibition in assay [1] was 49%; in assay [4] it was 102% (active). The values for the inhibition in assay [2] and in assay [3] were 19% and 5%, respectively. Also, the outcome in assay [5], in assay [6], in assay [7] and in assay [8] was inactive.

As to `CCCCc1ccc(-c2nc(NC(=O)Nc3nc(-c4ccccc4)[nH]c3C(=O)OCC)c(C(=O)OCC)[nH]2)cc1`, the growth inhibition in assay [1] was 26%; in assay [4], 95% (active). The inhibition in assay [2] was 0%; in assay [3] it was -4%. Further, the outcome in assay [5], in assay [6], in assay [7] and in assay [8] was inactive.

On to `FC(F)(F)c1ccc2c(NCCNc3ccnc4cc(C(F)(F)F)ccc34)ccnc2c1`, for which the growth inhibition in assay [1] is 100% (active); in assay [4], 101% (active). The inhibition in assay [2] was 21%; in assay [3] it was 1%. Also, the result in assay [5], in assay [6], in assay [7] and in assay [8] was inactive.

With `Cc1ccc(O)c(C(=O)c2cnc3c(c2)c(-c2ccc(F)cc2)c(C#N)c(=O)n3C)c1`, the growth inhibition was 56% (active) in assay [1] and 93% (active) in assay [4]. The inhibition in assay [2] is 17%; in assay [3] it was 2%. The result in assay [5], in assay [6], in assay [7] and in assay [8] was inactive.

For `Cc1cc(-c2ccc(Cl)cc2)c2c(N)c(C(=O)Nc3ccc(F)cc3)sc2n1`, the results for the growth inhibition in assay [1] and in assay [4] were 87% (active) and 97% (active), respectively. In addition, the results for the inhibition in assay [2] and in assay [3] were 12% and 0%, respectively. The result in assay [5], in assay [6], in assay [7] and in assay [8] was inactive.

As to `CN(C)CCCOc1cc(NC(=O)Nc2ccc(-c3ccncc3)c3ccccc23)ccc1I`, the growth inhibition in assay [1] is 97% (active); in assay [4] it was 101% (active). Besides, the results for the inhibition in assay [2] and in assay [3] were 46% and 1%, respectively. In addition, the result in assay [5], in assay [6], in assay [7] and in assay [8] was inactive.

`CCN(CCCN1CCCCC1)c1cc(C)nc(Nc2cccc(C(F)(F)F)c2C)n1`: the growth inhibition in assay [1] is 37%; in assay [4], 99% (active). Further, the values for the inhibition in assay [2] and in assay [3] were 57% (active) and -2%, respectively. Besides, the outcome in assay [5], in assay [6], in assay [7] and in assay [8] was inactive.

Regarding `CSc1nc2cc3c(cc2n1C(=O)c1ccc(C)cc1)OCCO3`, the growth inhibition in assay [1] is -1%; in assay [4] it was 99% (active). Also, the inhibition in assay [2] and in assay [3] was -6% each time. In addition, the outcome in assay [5], in assay [6], in assay [7] and in assay [8] was inactive.

With `COc1nc2c(CCN3CCC(NCc4ccc5c(c4)NCCO5)CC3)c(Cl)cnc2cc1F`, the growth inhibition was 98% (active) in assay [1] and 102% (active) in assay [4]. The inhibition in assay [2] is 23%; in assay [3], 1%. Further, the outcome in assay [5], in assay [6], in assay [7] and in assay [8] was inactive.

In the case of `CS(=O)(=O)c1cccc2sc(N3CCN(C(=O)c4ccc([N+](=O)[O-])o4)CC3)nc12`, the growth inhibition is 61% (active) in assay [1] and 84% (active) in assay [4]. Moreover, the inhibition in assay [2] was -26%; in assay [3] it was -4%. Besides, the outcome in assay [5], in assay [6], in assay [7] and in assay [8] was inactive.

Turning to `COc1cc(NC(=O)c2cccs2)c(OC)cc1NC(=O)Nc1cccc(Cl)c1`, the growth inhibition is 10% in assay [1] and 83% (active) in assay [4]. Besides, the inhibition in assay [2] is 5%; in assay [3], -3%. Besides, the outcome in assay [5], in assay [6], in assay [7] and in assay [8] was inactive.

As to `O=C(NC1CC1)C1CCN(Cc2cc3ccccc3n2Cc2ccc(Cl)cc2)CC1`, the figures for the growth inhibition in assay [1] and in assay [4] were 96% (active) and 95% (active), respectively. The inhibition in assay [2] is 16%; in assay [3] it was -1%. In addition, the outcome in assay [5], in assay [6], in assay [7] and in assay [8] was inactive.

Take `CCc1c(C(=O)NC2CCC(N3CCC(c4ccccc4OC)CC3)CC2)[nH]c2ccc(OC)cc12` (centres undefined): the growth inhibition in assay [1] was 99% (active); in assay [4] it was 101% (active). Besides, the inhibition in assay [2] was 43%; in assay [3], -5%. Further, the outcome in assay [5], in assay [6], in assay [7] and in assay [8] was inactive.

As for `COc1cc(-n2cnc3cc(-c4ccc([N+](=O)[O-])cc4)sc3c2=O)ccc1OCCN1CCCC1`, the growth inhibition in assay [1] was 79% (active); in assay [4], 97% (active). Moreover, the values for the inhibition in assay [2] and in assay [3] were 44% and -4%, respectively. The result in assay [5], in assay [6], in assay [7] and in assay [8] was inactive.

For `O=C(/C=C/c1ccc(Cl)c(Cl)c1)NCCCCCN1CCCN(C(=O)Nc2ccc(F)c(Cl)c2)CC1`, the growth inhibition in assay [1] is 0%; in assay [4], 95% (active). Moreover, the inhibition in assay [2] was 31%; in assay [3] it was 1%. In addition, the result in assay [5], in assay [6], in assay [7] and in assay [8] was inactive.
